Screens deposited in PubChem by several laboratories.
PHOSPHO1 inh – PHOSPHO1 (human) inhibition. 290,000 tested, 1.1% active. inhibition, % at 13.3 µM. recombinant PHOSPHO1, absorbance phosphatase assay; in the data active means inhibition above about 60%
Calb FLC – C. albicans growth modulation with fluconazole | C. albicans CaCi-2 (fluconazole-resistant clinical isolate) + fluconazole, Alamar Blue growth, 48 h | growth inhibition, % (no concentration beside the values) | 300,000 tested, 0.57% active | AID 1979;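 active means growth inhibition above about 58% in most replicates, limit read from the data, passing the limit was not always enough; inconclusive means exactly half the replicates above a set limit; inactive means most replicates below a set limit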;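 further: all wells also contain fluconazole at 8 µg/ml as a sub-toxic cotreatment; 0% = median of DMSO wells and 100% = median of geldanamycin control wells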
Efflux pump mplx – antifungal efflux pump inhibition, Nile Red retention; S. cerevisiae Candida pump triplex; inhibition, % at 10 µM; 330,000 tested, 0.44% active;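 active means plate passing quality check with inhibition over a set limit, or well fluorescence over plate mean plus 4 SD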;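 further: Nile Red retained in pooled yeast measured as flow cytometry median fluorescence; 0% = buffer negative control and 100% = Enniatin B positive control; higher means more Nile Red kept so more efflux inhibition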
Cl transport mod – modulators of human KCC2 chloride dependent transport; AID 1456; KCC2 cells, thallium flux FluoZin-2 fluorescence; B-score of Tl+ flux slope (higher = more flux/activation; lower = inhibition) at 10 µM; Q9H2X9; 190,000 tested, 2.2% active;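 active means thallium flux slope and its plate-corrected score both differing from the plate sample mean at a set confidence after two filtering rounds, in either direction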;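 further: slope of fluorescence scaled to starting intensity during 10 to 20 s after thallium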
Target sequence (Q9H2X9 whole entry, looked up): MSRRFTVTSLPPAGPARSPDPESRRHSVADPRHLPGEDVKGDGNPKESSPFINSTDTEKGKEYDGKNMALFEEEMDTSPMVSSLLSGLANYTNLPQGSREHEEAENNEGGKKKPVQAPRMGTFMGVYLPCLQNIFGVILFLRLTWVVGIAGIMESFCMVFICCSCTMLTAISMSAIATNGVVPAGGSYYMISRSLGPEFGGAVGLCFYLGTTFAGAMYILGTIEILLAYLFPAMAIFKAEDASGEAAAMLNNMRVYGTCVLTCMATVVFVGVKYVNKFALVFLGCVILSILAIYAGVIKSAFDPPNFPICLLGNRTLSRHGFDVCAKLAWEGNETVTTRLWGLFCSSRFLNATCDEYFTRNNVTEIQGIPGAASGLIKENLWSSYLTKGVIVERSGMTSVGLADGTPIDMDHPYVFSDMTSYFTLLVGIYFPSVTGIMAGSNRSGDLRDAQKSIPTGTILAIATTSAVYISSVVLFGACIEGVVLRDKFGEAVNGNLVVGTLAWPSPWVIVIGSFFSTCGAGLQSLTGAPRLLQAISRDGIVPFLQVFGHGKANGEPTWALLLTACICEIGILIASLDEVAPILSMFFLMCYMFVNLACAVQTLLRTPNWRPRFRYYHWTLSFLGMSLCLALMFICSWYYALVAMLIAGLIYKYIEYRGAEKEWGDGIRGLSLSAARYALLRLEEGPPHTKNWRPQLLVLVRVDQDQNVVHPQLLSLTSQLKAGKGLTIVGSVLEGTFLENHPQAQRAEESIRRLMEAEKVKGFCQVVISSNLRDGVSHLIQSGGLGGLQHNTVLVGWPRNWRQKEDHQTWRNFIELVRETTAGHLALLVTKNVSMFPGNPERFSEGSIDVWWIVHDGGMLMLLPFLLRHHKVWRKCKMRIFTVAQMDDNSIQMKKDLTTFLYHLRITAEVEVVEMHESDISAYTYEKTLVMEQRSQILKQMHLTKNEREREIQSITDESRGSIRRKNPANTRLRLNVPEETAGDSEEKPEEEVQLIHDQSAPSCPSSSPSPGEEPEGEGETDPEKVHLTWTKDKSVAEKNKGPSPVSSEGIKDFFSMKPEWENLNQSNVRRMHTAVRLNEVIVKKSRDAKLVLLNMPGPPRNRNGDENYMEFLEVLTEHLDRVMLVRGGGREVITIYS
H9c2 protect – myocardial damage modulation in H9c2 cells; protection from H2O2 cell death, % at 20 µM; H9c2 cardiomyocytes, H2O2 injury protection, ATPLite, 2 h; AID 588492; 360,000 tested, 0.63% active;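 active means compounds giving at least 50% protection of heart cells from peroxide-induced death in the single-dose screen, raw or plate-pattern-corrected value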;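 further: 0% = DMSO wells with peroxide and 100% = DMSO wells without peroxide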
KCC2 sec1 – KCC2 (human) modulation, secondary assay; shares compounds with Cl transport mod; HEK293-KCC2, thallium flux, FluoZin2 fluorescence; active compounds read high; normalised thallium flux (F/F0 slope) at 10 µM; 3,700 tested, 15% active; AID 1713;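 active means thallium flux slope above the same plate's solvent-only control mean plus 3 SD; inconclusive means the two replicate wells disagree; inactive means no significant difference from solvent-only control wells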
KCC2 bumet counter – thallium flux persisting under bumetanide in KCC2 cells, counter-screen secondary assay; shares compounds with Cl transport mod; HEK293-KCC2 + bumetanide/ouabain, thallium flux FluoZin2; active compounds read high; normalized thallium flux at 10 µM; 3,700 tested, 49% active; AID 1714;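 active means thallium entry rate above the same plate's blocked-transporter control wells by more than 3 SD; inconclusive means the two repeat wells disagree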;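 further: raw slope of fluorescence over initial fluorescence between 10 and 20 s after thallium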
KCC2 sec2 – KCC2 (human) modulation, second secondary assay; shares compounds with Cl transport mod; HEK293-KCC2, thallium flux FluoZin2 fluorescence; actives lie on both sides; F/F0 rise rate, 10–20 s post-thallium; normalized thallium flux at 10 µM; 3,700 tested, 23% active;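 active means thallium flux slope more than 3 SD above or below the plate's solvent-only control mean, mostly below; inconclusive means the two repeat wells disagreed; inactive means no significant shift from solvent-only controls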;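 further: raw slope with 0.1% DMSO as baseline and bumetanide as block control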
HEK counter1 – counter-screen for KCC2 modulators: effect in parental HEK293 cells; thallium flux rate (normalised fluorescence) at 10 µM; shares compounds with Cl transport mod; thallium flux FluoZin2, ouabain; baseline-ratio fluorescence slope, 10–20 s after thallium; 3,700 tested, 46% active;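 active means thallium flux rate significantly above the same plate's solvent-only control wells, beyond their mean plus 3 SD; inconclusive means the two replicate wells gave conflicting results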
KCC2 ouabain – KCC2 (human) modulation, ouabain retest | shares compounds with Cl transport mod | HEK293-KCC2, thallium flux FluoZin2 fluorescence; bidirectional: low = inhibitor, high = activator | raw Tl+ flux slope (below DMSO = inhibition, above = activation) at 10 µM | 3,700 tested, 48% active | AID 1717;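 active means thallium flux slope beyond 3 SD from same-plate DMSO control mean in most replicates, usually higher, sometimes lower; inconclusive means repeat tests gave conflicting results; inactive means no significant difference from controls in most replicates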;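 further: slope of initial-normalized fluorescence between seconds 10 and 20 after thallium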
HEK counter2 – parental HEK flux effect, counter-screen 2 | shares compounds with Cl transport mod | HEK293 parental, thallium flux FluoZin-2 fluorescence slope | thallium flux slope at 10 µM | 3,700 tested, 33% active | AID 1718;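 active means thallium flux slope above the same plate's solvent-control mean plus 3 SD in both duplicate wells; inconclusive means duplicate wells that disagreed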;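 further: run without ouabain in cells lacking the KCC2 cotransporter; slope of fluorescence scaled to its starting value between 10 and 20 s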
* hit, by the source's call; ? = inconclusive; . = no result shown. Shown are actives, neighbours in structure and some others; about 3.3% of the full set was active somewhere.

SMILES	PHOSPHO1 inh	Calb FLC	Efflux pump mplx	Cl transport mod	H9c2 protect	KCC2 sec1	KCC2 bumet counter	KCC2 sec2	HEK counter1	KCC2 ouabain	HEK counter2
COC(=O)c1cc(OC)c(OC)cc1NC(=O)c1cc(OC)cc(OC)c1	6	-3	0	5.3*	0	0.0092	0.0052	0.031	0.0068	0.021	0.0094
Cc1nc2nc(-c3ccc(Cl)cc3)cn2nc1C	11	3	0	.	-20	0.0086	0.0057	0.031	0.0087	0.019	0.012
COc1ccc(Cn2c(-c3ccc(OC)cc3)n[nH]c2=S)cc1	.	13	0	.	9	.	.	.	.	.	.
CCc1c(C)sc(NC(=O)c2cc(C3CC3)on2)c1C#N	15	-7	0	3.7*	-12	0.008	0.012*	0.029	0.011*	0.022	0.012*
CCOc1cc(C(=O)NCc2ccc3c(c2)OCO3)cc(OCC)c1OCC	3	5	0	.	4	.	.	.	.	.	.
S=c1[nH]nc(COc2ccc(Cl)cc2)n1C1CCCCC1	14	12	0	2.5*	-8	0.0052	0.015*	0.033	0.012*	?	0.015*
O=C(CSc1ncnc2sc3c(c12)CCC3)NCC1CCCO1 (centres undefined)	24	.	0	.	0	.	.	.	.	.	.
Cc1ccc(Cl)cc1NC(=O)CCNC(=O)N1CC(=O)Nc2ccccc21	-22	2	0	.	3	.	.	.	.	.	.
CCOc1cccc(-c2nnc3sc(COc4ccc(Cl)cc4)nn23)c1	12	-19	0	-3.6*	-22	0.019	0.0046	0.028	0.0072	0.014	0.01
CCOc1ccccc1NC(=O)c1cc(=O)c2ccccc2o1	12	-3	0	.	-2	.	.	.	.	.	.
Cc1ccccc1Cn1nc(C)c(NC(=O)c2noc3c2CCc2ccccc2-3)c1C	-6	29	0	-3.8*	-10	0.0085	0.0068	0.033	0.0081	0.019	0.011
CC(C)(C)S(=O)N1Cc2cc(CO)cc(-c3ccccc3)c2[C@@H]1CCO (some centres undefined)	.	.	.	.	23	.	.	.	.	.	.
O=C(NCCc1ccccc1)c1nc2nc(-c3cccs3)cc(C(F)(F)F)n2n1	-27	8	0	-2.5*	17	0.0074	0.0066	0.028	0.0069	0.019	0.0096
Cc1cc(C)n(-c2nc(SCC(=O)Nc3nccs3)c3c4c(sc3n2)COC(C)(C)C4)n1	-26	-4	0	4.4*	44	0.0096	0.022*	0.032	0.019*	0.026*	0.013*
Cc1ccc(-c2csc3ncnc(SCC(N)=O)c23)cc1	29	-14	0	7.9*	9	0.018*	0.06*	0.038	?	0.05*	?
C/C(=N/NC(=O)c1ccccn1)c1ccco1	34	-10	0	0.013	-17	.	.	.	.	.	.
CN(C(=O)CSc1nc2ccc([N+](=O)[O-])cc2s1)C1CCS(=O)(=O)C1 (centres undefined)	15	5	0	1.2	2	.	.	.	.	.	.
Cc1ccc(S(=O)(=O)N(C)c2ccc(C(=O)N3CCc4ccccc4C3)cc2)cc1	38	10	0	-4.8*	-16	0.014	0.0039	0.024*	?	0.013*	0.0095
O=C(O)CNC(=O)/C(=C\c1ccc2c(c1)OCO2)NC(=O)c1ccc(Br)cc1	-5	11	0	.	5	.	.	.	.	.	.
COc1cccc(/C=c2\s/c(=C/C(=O)c3ccc(C)cc3)[nH]c2=O)c1OC	-26	-18	0	4.7*	13	0.0055	?	0.035	0.011*	0.026*	?
COc1cc2c(cc1NC(=O)C(Cl)Cl)-c1ccc(NC(=O)C(Cl)Cl)cc1C2	.	.	.	.	25	.	.	.	.	.	.
CCc1ccc2cc(C)cc(C)c2n1	.	.	.	.	3	.	.	.	.	.	.
Cc1noc(C)c1S(=O)(=O)Nc1ccc(C(=O)NC2CCCCCC2)cc1	18	10	0	-4.2*	-4	?	0.0065	0.032	0.0079	0.022	0.011
O=C(COC(=O)Cc1ccc(F)cc1)NC(=O)c1ccccc1	.	7	0	.	20	.	.	.	.	.	.
Cc1ccc(N2NC(=O)/C(=C/c3ccc(-c4ccc(Cl)c(C(=O)O)c4)o3)C2=O)cc1	37	-3	0	-0.42	-1	.	.	.	.	.	.
SMILES	PHOSPHO1 inh	Calb FLC	Efflux pump mplx	Cl transport mod	H9c2 protect	KCC2 sec1	KCC2 bumet counter	KCC2 sec2	HEK counter1	KCC2 ouabain	HEK counter2
CNC(=S)N=Nc1c(O)[nH]c2ccccc12	4	-9	0	4.1*	2	0.011	0.021*	0.034	0.011*	0.024	0.012*
COC(=O)c1cncn1Cc1ccccc1	.	.	.	.	-1	.	.	.	.	.	.
COc1cc(C(=O)OCC(=O)N2CCC(C)CC2)cc2c1OCCO2	.	.	0	.	5	.	.	.	.	.	.
CC(=O)c1cccc(NC(=S)NC(=O)c2ccc(C)cc2)c1	19	?	0	7.2*	-21	0.0059	0.013*	0.029	0.011*	?	0.012*
CC(=O)c1cccc(OCC(=O)NC2CCCCCC2)c1	.	.	.	.	-4	.	.	.	.	.	.
COC(=O)c1ccc(CSc2ncnc3sc(C)c(C)c23)o1	6	-4	0	51*	6	0.011*	0.1*	0.07*	0.064*	0.084*	0.05*
S=c1[nH]nc(-c2ccco2)n1/N=C/C=C/c1ccccc1	63*	-4	0	7*	-1	0.018	0.033*	0.035	0.016*	0.021	0.018*
CCOC(=O)c1c(C)[nH]c(C)c1C(=O)CSc1nc2ccccc2c(=O)n1-c1ccc(CC)cc1	-5	-16	0	4*	14	0.0099	0.015*	0.034	?	0.024	?
COc1c(C)cc(C(O)c2ncc(-c3ccc(Cl)cc3)[nH]2)cc1C (centres undefined)	.	.	.	.	-6	.	.	.	.	.	.
CC(=O)c1cccc(NC(=S)NC(=O)c2ccccc2Cl)c1	5	0	0	5.4*	-4	0.008	0.026*	0.034	0.017*	0.028*	0.013*
O=C(O)c1ccc(CSc2nnnn2-c2ccc(F)cc2)cc1	37	-2	0	.	-2	.	.	.	.	.	.
